# USP30 inh: human USP30 deubiquitinase inhibition. purified USP30, Ub-rhodamine cleavage fluorescence. 5.3% of 47,000 active. AID 1645860. inhibition, % at 25 µM. Q70CQ3
# USP8 inh: blocks human USP8 ubiquitin-rhodamine cleavage. P40818. purified USP8, Ub-rhodamine cleavage fluorescence, 30 min. inhibition, % at 20 µM. 4.2% of 47,000 active. AID 1645853
# USP17 inh: inhibitors of human USP17 deubiquitinase; inhibition, % at 50 µM; 6.5% of 47,000 active; purified USP17, Ub-rhodamine cleavage fluorescence, 3 h; A8MUK1
# USP7 inh: blocks human USP7 ubiquitin-rhodamine cleavage | purified USP7, Ub-rhodamine cleavage fluorescence | Q93009 | 0.3% of 47,000 active | inhibition, % at 20 µM | AID 1645854
# Target sequence (Q93009 whole entry, looked up): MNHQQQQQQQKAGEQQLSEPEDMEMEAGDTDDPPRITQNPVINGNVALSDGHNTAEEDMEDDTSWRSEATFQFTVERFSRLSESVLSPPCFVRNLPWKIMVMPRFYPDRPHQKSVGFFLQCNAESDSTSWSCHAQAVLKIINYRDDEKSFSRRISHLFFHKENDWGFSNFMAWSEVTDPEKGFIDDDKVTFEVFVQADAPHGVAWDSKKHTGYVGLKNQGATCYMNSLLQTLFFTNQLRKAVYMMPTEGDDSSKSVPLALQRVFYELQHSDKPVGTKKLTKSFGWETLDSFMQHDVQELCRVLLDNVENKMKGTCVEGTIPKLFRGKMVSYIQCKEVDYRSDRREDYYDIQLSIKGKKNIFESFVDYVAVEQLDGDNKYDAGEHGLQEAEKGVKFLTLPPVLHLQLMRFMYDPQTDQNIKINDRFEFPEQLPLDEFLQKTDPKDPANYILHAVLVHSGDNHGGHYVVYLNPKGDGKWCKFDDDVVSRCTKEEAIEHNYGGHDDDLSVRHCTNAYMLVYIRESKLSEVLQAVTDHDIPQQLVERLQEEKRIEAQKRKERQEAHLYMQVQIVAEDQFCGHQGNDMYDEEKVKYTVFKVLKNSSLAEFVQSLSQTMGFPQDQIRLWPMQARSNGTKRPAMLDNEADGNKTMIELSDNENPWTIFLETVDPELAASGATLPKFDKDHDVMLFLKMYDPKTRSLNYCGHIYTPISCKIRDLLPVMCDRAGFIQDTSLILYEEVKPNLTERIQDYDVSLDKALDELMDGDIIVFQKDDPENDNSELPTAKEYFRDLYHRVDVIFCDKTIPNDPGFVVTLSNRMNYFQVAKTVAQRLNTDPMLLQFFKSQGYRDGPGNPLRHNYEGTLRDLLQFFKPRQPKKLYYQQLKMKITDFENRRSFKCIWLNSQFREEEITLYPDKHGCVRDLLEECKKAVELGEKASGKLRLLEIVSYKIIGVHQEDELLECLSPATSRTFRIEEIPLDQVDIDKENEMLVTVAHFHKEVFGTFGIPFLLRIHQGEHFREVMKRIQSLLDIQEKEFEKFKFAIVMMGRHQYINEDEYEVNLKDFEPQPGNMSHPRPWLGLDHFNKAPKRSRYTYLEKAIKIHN
# USP10 inh: human USP10 deubiquitinase inhibition. purified USP10, Ub-rhodamine fluorescence, 60 min. inhibition, % at 20 µM. 1.1% of 47,000 active. AID 1645856
# USP28 inh: inhibitors of human USP28 deubiquitinase; Q96RU2; purified USP28, Ub-rhodamine cleavage fluorescence, 30 min; inhibition, % at 25 µM; 3% of 47,000 active
# Hits are given with their value; 0 = inactive; - = no result shown. An excerpt weighted towards active compounds, which were near 13% of everything screened. Cut-off read from the data, not from the text of the source: active = inhibition above about 30%; inactive = the rest.
SMILES,USP30 inh,USP8 inh,USP17 inh,USP7 inh,USP10 inh,USP28 inh
N#Cc1cc2c(nc1SCC(=O)NC1CCCCC1)CCCC2,0,0,0,0,0,0
O=c1cc(CN2CCN(Cc3cccc(F)c3)CC2)cc[nH]1,0,0,-,0,0,0
Cc1ccc(-c2nn(-c3ccccc3)cc2COC(=O)c2ccc(S(=O)(=O)N(C)C)cc2)cc1C,0,0,0,0,0,0
COc1ccc(CCNC(=O)c2cc3c(s2)-c2ccccc2OC3)cc1,-,0,36.8,0,0,-
COc1ccc(-c2nc(-c3cc4cc(OC)ccc4[nH]c3=O)no2)cc1,0,35,0,0,0,0
O=C(Nc1ccc(F)cc1F)Nc1nccn(-c2cccc(F)c2)c1=O,0,0,0,0,0,0
N#Cc1ccc(Cn2nnc(-c3cccc(Cl)c3)n2)cc1,0,0,0,0,0,73
CCOC(=O)c1c(C)nc2c(c1-c1ccccc1)C(=O)CC(C)(C)C2,0,0,0,0,0,0
CC(CCc1ccccc1)NC(=O)c1ccc(-c2cccs2)cc1 (centres undefined),-,0,0,0,0,-
O=C1CCCC2=C1C(c1ccc(Cl)cc1)n1c(nc3ccccc31)N2 (centres undefined),37.2,0,0,0,0,0
Cc1c(Cc2ccccc2)c(=O)oc2cc(OCc3nn[nH]n3)ccc12,38,0,36,0,0,44
Cc1nn(-c2ccc(F)cc2)cc1-c1noc(C(=O)NCc2ccco2)n1,0,0,0,0,0,0
COCCN1C[C@@]23CN(C(=O)c4cc(C)on4)C[C@@H](C[C@@H]2S1(=O)=O)O3,0,0,0,0,0,0
O=C(Cn1c(=O)[nH]c2ccccc2c1=O)NCc1ccccc1Cl,0,55,40,0,0,0
CC(=O)N1[C@@H](c2ccccc2)C[C@@]2(C)[C@@H](O)[C@@H](O)CCC[C@@H]12,-,0,0,0,0,-
O=C(COC(=O)CCc1nc2ccccc2[nH]c1=O)Nc1ccc([N+](=O)[O-])cc1,0,80.9,0,0,0,0
COc1cccc2c(=O)n(CC(=O)NCc3ccc4c(c3)OCO4)ccc12,0,0,0,0,0,0
COc1ccc(C2C3=C(CC(c4ccco4)CC3=O)Nc3ccccc3N2C(C)=O)cc1 (centres undefined),0,56,38,0,0,0
Cn1cc(C(=O)NCc2ccc3c(c2)OCO3)c(S(=O)(=O)N2CCCCC2)n1,0,0,0,0,0,0
COc1cccc2c1C(=O)c1ccc3c(c1C2=O)C(=O)C[C@@H](C)[C@@H]3O,0,0,45,0,0,0
O=C(Nc1cccc(Br)c1)c1cc(-c2cccnc2)n[nH]1,70.9,98.0,0,0,37.1,42.6
CCN(C(=O)c1cccc(-n2nc(C)cc2C)c1)[C@H]1C[C@@H](c2ccccc2)OC2(CCNCC2)C1,34,0,0,0,0,0
Cc1noc(-c2ccc(=O)n(Cc3cccc(C(F)(F)F)c3)c2)n1,0,0,0,0,0,0
O=c1[nH]c2c(cc1CNc1ccc(Cl)cc1)c(-c1cccc(F)c1)nn2-c1ccccc1,0,0,38,0,0,0
CC(C)CCNC(=O)c1cccc(-c2cnc(NC3CCCCC3)nc2)c1,32,0,0,0,0,0
SMILES,USP30 inh,USP8 inh,USP17 inh,USP7 inh,USP10 inh,USP28 inh
COc1ccc(Cl)cc1Nc1ncnc2sccc12,-,0,51.9,0,0,-
CC(=O)c1cccc(NC(=O)c2ccc3[nH]c4c(c3c2)CC(C)CC4)c1 (centres undefined),0,82.8,54.4,0,0,0
O=C(NC1CC1)c1ccc2c(c1)nnn2C1CCCCC1,0,0,0,0,0,0
CC1CSc2ccc(S(=O)(=O)Nc3ccc(C(C)C)cc3)cc2NC1=O (centres undefined),0,0,0,0,0,0
Cc1ccc(NS(=O)(=O)c2ccc(-c3cc(C)no3)s2)c(Cl)c1,0,0,0,0,0,0
Cc1cc(C)c2nc(N3CCCC(C(=O)NCCc4ccc(Cl)cc4)C3)sc2c1 (centres undefined),0,0,0,0,0,0
COc1ccc(NC(=O)Nc2ccc(F)c(-c3nnc(-c4ccccc4)o3)c2)c(OC)c1,40,0,0,0,0,0
O=C(NC1CCCCCC1)c1cc(-c2cccnc2)n[nH]1,0,0,0,0,0,0
Cc1ncncc1C(=O)N1CCCCC1c1nnc(-c2nccc3ccccc23)o1 (centres undefined),0,0,0,0,0,0
O=C1C(O)=C(c2ccccc2)C2CCCN12 (centres undefined),32,0,0,0,0,0
Cc1cc(C)c2nc(N3CCCC(C(=O)NCc4ccccc4C)C3)sc2c1 (centres undefined),0,0,33,0,0,0
CC(OC(=O)c1c2c(nc3ccccc13)CCCC2)C(=O)Nc1ccc(Cl)cc1Cl (centres undefined),0,0,30.5,0,0,0
Cc1cc(C)n(CC(=O)NC(C)c2ccccc2)c1-c1nc(C2CC2)no1 (centres undefined),0,0,0,0,0,0
O=C1COc2ccc(C(=O)Nc3cccc4ncccc34)cc2N1,0,0,36.7,0,0,0
O=C(OCC(=O)N1CCCCCC1)c1ccc2[nH]c3c(c2c1)CCCC3,0,0,0,0,0,0
Cc1ccnc(NS(=O)(=O)c2ccc(NC(=O)c3ccc(S(=O)(=O)N(C)Cc4ccccc4)cc3)cc2)n1,0,40,-,0,42,0
COc1ccc2c(c1)CC(C(=O)Nc1ccc(F)cc1F)CO2 (centres undefined),0,0,0,0,0,0
Cc1nnc(-c2ccc3ccn(CC(=O)NC4CCCCCC4)c3c2)o1,0,0,0,0,0,0
CCOC(=O)c1noc2nc(C)nc(NCc3ccccc3OC)c12,0,43.3,0,0,0,0
CN1CCN(Cc2nc(-c3ccc(N4CCCCC4)nc3)no2)CC1,33,0,0,0,0,0
O=C(O)CCC(=O)Nc1ccc(OC(F)(F)F)cc1,0,0,0,0,0,0
CCN(Cc1ccccc1)S(=O)(=O)c1ccc(C(=O)Nc2ccc3c(c2)OCCO3)cc1,40,0,0,0,0,60
COc1ccccc1NC(=O)c1ccc(S(=O)(=O)N(C)Cc2ccccc2)cc1,34,0,0,0,0,0
Cc1ccc(S(=O)(=O)N2CCC(c3nc4ccccc4s3)CC2)cc1,0,0,0,0,0,0
N#Cc1c(Cl)cccc1Oc1ccc(S(=O)(=O)N2CCC(O)CC2)cc1,0,0,66,0,0,0
CCOC(=O)c1c(C)nc2n(Cc3ccccc3)c3ccccc3n12,60.5,0,0,0,0,0
CCOC(=O)c1ccc(N2C(=O)C(C)S(=O)(=O)C2c2ccccc2)cc1 (centres undefined),0,0,0,0,0,0
Cc1cc(C)c2nc(N3CCCC(C(=O)NCc4cccc(F)c4)C3)sc2c1 (centres undefined),37,0,0,0,0,0
